The values below come from PubChem BioAssay (NCATS).

Unmarked numbers belong to inactive results. Calls follow the shape of the full dose curve.
Potency is read from the fitted curve at half-maximal effect.

Sequence of Glucocorticoid receptor (Homo sapiens) (P04150 whole entry, looked up): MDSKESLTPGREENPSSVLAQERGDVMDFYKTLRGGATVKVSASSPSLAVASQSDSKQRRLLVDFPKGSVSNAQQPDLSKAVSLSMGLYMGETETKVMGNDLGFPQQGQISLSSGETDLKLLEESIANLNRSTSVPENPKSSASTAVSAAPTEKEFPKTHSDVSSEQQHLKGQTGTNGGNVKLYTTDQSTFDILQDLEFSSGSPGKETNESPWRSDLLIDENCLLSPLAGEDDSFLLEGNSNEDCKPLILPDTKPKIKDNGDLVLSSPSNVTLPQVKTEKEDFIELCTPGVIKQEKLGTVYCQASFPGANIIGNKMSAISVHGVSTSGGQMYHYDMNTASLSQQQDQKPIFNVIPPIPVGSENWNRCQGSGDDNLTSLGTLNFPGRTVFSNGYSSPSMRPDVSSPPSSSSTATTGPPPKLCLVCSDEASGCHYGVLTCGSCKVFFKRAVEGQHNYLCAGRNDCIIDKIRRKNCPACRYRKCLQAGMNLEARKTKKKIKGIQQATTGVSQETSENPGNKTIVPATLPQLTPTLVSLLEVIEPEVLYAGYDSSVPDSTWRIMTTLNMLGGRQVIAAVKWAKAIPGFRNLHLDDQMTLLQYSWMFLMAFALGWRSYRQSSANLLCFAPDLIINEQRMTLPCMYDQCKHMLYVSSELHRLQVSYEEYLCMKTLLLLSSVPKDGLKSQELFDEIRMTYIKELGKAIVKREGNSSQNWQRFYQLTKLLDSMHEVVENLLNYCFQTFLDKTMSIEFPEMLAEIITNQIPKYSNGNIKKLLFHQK

The experiment has as its target Glucocorticoid receptor (Homo sapiens) (UniProt P04150). Briefly: GR-EFC Redistribution (AID 451). Particulars: CHO-K1 GR-EFC translocation, beta-gal luminescence, 2 h. An excerpt: NIH Molecular Libraries Screening Centers Network [MLSCN]
NIH Chemical Genomics Center [NCGC]
The glucocorticoid receptor (GR) is a cytoplasmic receptor that belongs to the nuclear receptor family of ligand-dependent transcription factors. Upon glucocorticoid binding to its receptor, the glucocorticoid-GR complex translocates into the nucleus, where it binds as a dimer to specific DNA sequences (glucocorticoid response elements), enhancing or suppressing transcription of a wide variety of glucocorticoid-responsive genes. In addition to their important roles in normal physiology and metabolism, glucocorticoids are administered exogenously as treatments for a wide variety of allergic, autoimmune, and neoplastic conditions. Identification of compounds that modulate aspects of GR signalling would be useful in dissecting glucocorticoid response pathways as well as developing GR modulators with more targeted clinical effects.
Traditionally, GR modulators have been identified using receptor binding or direct transactivation assays. However, assays for glucocorticoid-dependent nuclear translocation can also be used to screen for compounds affecting GR signaling.
Immunocytochemical staining has been used to assay for GR translocation, but is not suitable for high throughout screening due to the multiple reagent addition and wash steps required. Recently, a novel cell-based GR assay in Enzyme Fragment Complementation (EFC) format was developed by DiscoveRx (Fremont, CA). The assay uses EFC of b-galactosidase (b-gal) as an indicator of GR-translocation in engineered CHO-K1 biosensor cells. The enzyme acceptor (EA) fragment of b-gal resides in the nucleus , as designed through the use of a proprietary set of sequence additions and modifications. The small peptide enzyme donor (ED) fragment of b-gal is fused directly to the C-terminus of GR, and is localized in the cytoplasm is the absence of receptor signaling. Upon binding to a GR ligand, the complex translocates to the nucleus, where intact enzyme activity is restored by complementation and b-gal activity is detected. We optimized this GR-EFC assay in homogenous 1536-well plate assay format for high throughput screening.
NCGC Assay Protocol Summary:
CHO-K1 cells stably expressing NLS-enzyme acceptor fragment (EA) of b-gal and GR-enzyme donor (ED) fragment of b-gal were maintained in F12 medium (Invitrogen, Carlsbad, CA) at 37 Celsius degrees under a humidified atmosphere containing 5% CO2 and 95% air. The medium contained 10% FBS, 2 mM L-glutamine, 50 U/ml penicillin 50 ug/ml streptomycin, and 250 ug/ml hygromycin and 500 ug/ml G418 (Invitrogen).
GR-translocation was measured beta-gal enzyme activity using the PathHunter Detection Kit containing cell membrane permeablizing reagent and beta-gal substrate (DiscoveRx, Fremont, CA). All compounds were screened as titrations from 0.6 nM to 46 uM final concentration. The assay was performed in 1536-well format as follows:
5 uL cell suspension (1,000 cells)/well
Incubation at 37 Celsius degrees for two hours
1.25 uL 1X detection buffer from the kit supplied by DiscoveRx
Incubation at room temperature for one hour
Read plate in luminescence mode in ViewLux plate reader (PerkinElmer)
Keywords: NIH Roadmap, MLSCN, MLI, MLSMR, GR-EFC, GREFC, qHTS, NCGC
Regarding `O=C(O)c1cc([N+](=O)[O-])ccc1NCCCc1ccccc1`, the Potency is greater than 46 µM.

On to `O=C(O)[C@@H]1C[C@@H](C(=O)O)N1`, for which the Potency is greater than 46 µM.

`CN1CCc2ccccc2Cc2[nH]c3ccccc3c2CC1`: the Potency was greater than 46 µM.

As for `N#C/C(=C\c1ccc(O)c(O)c1)C(=O)NCCCc1ccccc1`, the Potency was greater than 46 µM.

On to `Cn1cc(C2=C(c3ccc(Cl)cc3Cl)C(=O)NC2=O)c2ccccc21`, for which the Potency is greater than 46 µM.

As for `NCCNC(=O)c1ncsc1-c1cccc(F)c1`, the Potency is greater than 46 µM.

Take `O=S(=O)(c1cccc2c(I)cccc12)N1CCCNCC1`: the Potency was greater than 46 µM.

`C[C@@H](NC(=O)/C(C#N)=C/c1ccc(O)c(O)c1)c1ccccc1`: the Potency is greater than 46 µM.

Turning to `O=c1[nH]c2cc([N+](=O)[O-])c([N+](=O)[O-])cc2[nH]c1=O`, the Potency was greater than 46 µM.

Turning to `N=c1ccn2c(n1)O[C@H]1[C@H](O)[C@@H](CO)O[C@H]12`, the Potency is greater than 46 µM.

With `CCCSc1ccc2nc(NC(=O)OC)[nH]c2c1`, the Potency was greater than 20.6 µM.

Turning to `NCCCCC(=O)O`, the Potency was greater than 46 µM.

Take `O=C(O)c1ccccc1Nc1cccc(C(F)(F)F)c1`: the Potency was greater than 20.6 µM.

On to `NC(N)=NC(=O)c1nc(Cl)c(N2CCCCCC2)nc1N`, for which the Potency was greater than 46 µM.

On to `O=c1[nH]c2cc(Cl)c(Cl)cc2[nH]c1=O`, for which the Potency was greater than 46 µM.

Regarding `COc1cc2c(CCNC(C)=O)c[nH]c2cc1Cl`, the Potency was greater than 46 µM.

For `COc1cc(OC)c(/C=C2/C(=O)Nc3ccccc32)c(OC)c1`, the Potency was greater than 46 µM.

For `O=C(O)c1cc(=O)c2c(Cl)cc(Cl)cc2[nH]1`, the Potency was greater than 46 µM.

For `C[C@@H](CN1CCC(Cc2ccccc2)CC1)[C@@H](O)c1ccc(O)cc1`, the Potency was greater than 46 µM.

On to `CC(C)NC[C@H](O)COc1cccc2[nH]ccc12`, for which the Potency is greater than 46 µM.

With `Clc1ccccc1-c1nc(-c2ccncc2)no1`, the Potency is greater than 9.22 µM.

Turning to `CC(=O)SCC[N+](C)(C)C`, the Potency is greater than 46 µM.

`O=C(O)c1cc(=O)c2ccccc2[nH]1`: the Potency was greater than 46 µM.

Take `Nc1cc(-c2ccncc2)c[nH]c1=O`: the Potency was greater than 20.6 µM.

In the case of `NC[C@@H]1O[C@H](C23CC4CC(CC(C4)C2)C3)Cc2c1ccc(O)c2O`, the Potency was greater than 46 µM.

Turning to `C[N+]1(C)CCC(OC(=O)C(c2ccccc2)c2ccccc2)CC1`, the Potency is greater than 46 µM.

Turning to `Cc1ccc(O)c(N=Nc2ccccc2)n1`, the Potency was greater than 46 µM.

With `Fc1ccc(C(OCCCc2cnc[nH]2)c2ccc(F)cc2)cc1`, the Potency was greater than 46 µM.

With `N#C/C(=C\c1c[nH]c2ccccc12)C(=O)c1ccc(O)c(O)c1`, the Potency is greater than 46 µM.

As to `N[C@@H](CC(=O)O)C(=O)O`, the Potency is greater than 46 µM.

Consider `CN=c1nc(-c2ccccc2)n(-c2ccccc2)s1`, for which the Potency is greater than 46 µM.

On to `COc1cccc(C(=O)NCCN2CCN(c3ccc(Cl)cc3)CC2)c1`, for which the Potency was greater than 46 µM.

Regarding `Cc1nc2sccn2c(=O)c1CCN1CCC(=C(c2ccccc2)c2ccc(F)cc2)CC1`, the Potency is greater than 46 µM.

For the molecule `CN(C)c1ccc(C(=C2C=CC(=[N+](C)C)C=C2)c2ccccc2)cc1`, the Potency was greater than 9.22 µM.

Regarding `N#C/C(=C\c1ccc(O)c(O)c1)C(=O)NCc1ccccc1`, the Potency is greater than 46 µM.

For `COc1ccccc1N1CCN(CCN(C(=O)c2ccc(I)cc2)c2ccccn2)CC1`, the Potency is greater than 46 µM.

In the case of `NCCCS(=O)(=O)O`, the Potency was greater than 46 µM.

On to `CC1(C)CCC=[N+]1[O-]`, for which the Potency was greater than 46 µM.

For the molecule `Oc1ccccc1O`, the Potency is greater than 46 µM.

With `O=c1[nH]c2ccccc2n1CCCN1CCN(C(c2ccccc2)c2ccccc2)CC1`, the Potency was greater than 46 µM.
